Data as given in PubChem BioAssay AID1159580 (chemical genetic matrix, 2015).
The campaign covered roughly 5,500 compounds. About 2,000 (36%) were called active. Roughly 18% stayed inconclusive and do not appear here. Rule as the data show it: active = normalized growth mostly below about 0.91 (no sharp cut-off); inconclusive = no clear call, values can overlap the other calls; inactive = mostly above about 0.92. This is one part of the list.

Test: chemical genetic growth profiling, strain panel (AID 1159580);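 also: tested at 20 µM; growth read once vehicle control cultures reached saturation at 30 °C; 1 = growth at the plate median or of vehicle wells; lower values mean less growth of the strain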
Conditions: S. cerevisiae deletion strains, growth OD

Measured: normalized growth

OC(Cn1cncn1)(Cn1cncn1)c1ccc(F)cc1F
inactive: locus YAL013W, strain DEP1, hits give low values 0.968 | locus YAL021C, strain ccr4, hits give low values 0.972 | locus YAL026C, strain drs2, hits give low values 0.911 | locus YAL030W, strain snc1, hits give low values 1 | locus YBL061C, strain skt5, hits give low values 0.995 | locus YBR009C, strain hhf1, hits give low values 0.998 | locus YBR021W, strain FUR4, hits give low values 0.936 | locus YBR023C, strain chs3, hits give low values 1.01 | locus YBR171W, strain sec66, hits give low values 0.971 | locus YBR229C, strain ROT2, hits give low values 1 | locus YBR231C, strain swc5, hits give low values 0.981 | locus YBR279W, strain paf1, hits give low values 1 | locus YCL011C, strain gbp2, hits give low values 1.01 | locus YCL016C, strain dcc1, hits give low values 0.987 | locus YCL029C, strain bik1, hits give low values 0.984 | locus YCL061C, strain MRC1, hits give low values 0.987 | locus YCL069W, strain vba3, hits give low values 1 | locus YCR088W, strain abp1, hits give low values 1.01 | locus YDL005C, strain med2, hits give low values 0.966 | locus YDL035C, strain GPR1, hits give low values 0.991 | locus YDL040C, strain nat1, hits give low values 1 | locus YDL074C, strain BRE1, hits give low values 1.03 | locus YDL101C, strain DUN1, hits give low values 0.993 | locus YDL134C, strain PPH21, hits give low values 1 | locus YDL185W, strain tfp1, hits give low values 0.948 | locus YDL192W, strain arf1, hits give low values 0.998 | locus YDR001C, strain nth1, hits give low values 1.01 | locus YDR069C, strain doa4, hits give low values 0.971 | locus YDR101C, strain arx1, hits give low values 1 | locus YDR150W, strain NUM1, hits give low values 0.985 | locus YDR159W, strain sac3, hits give low values 0.956 | locus YDR162C, strain NBP2, hits give low values 0.971 | locus YDR195W, strain ref2 1.1 | locus YDR297W, strain sur2, hits give low values 1 | locus YDR318W, strain mcm21, hits give low values 0.986 | locus YDR334W, strain swr1, hits give low values 0.996 | locus YDR335W, strain msn5, hits give low values 1.01 | locus YDR388W, hits give low values 1 | locus YDR392W, strain spt3, hits give low values 0.853 | locus YDR502C, strain sam2, hits give low values 0.992 | locus YEL003W, strain gim4, hits give low values 0.999 | locus YEL037C, strain rad23, hits give low values 1 | locus YEL061C, strain CIN8 (second series), hits give low values 1.01 | locus YEL061C, strain CIN8, hits give low values 0.993 | locus YER015W, strain faa2, hits give low values 1.01 | locus YER016W, strain bim1, hits give low values 1 | locus YER110C, hits give low values 0.974 | locus YER111C, strain swi4, hits give low values 0.999 | locus YER155C, strain BEM2 (second series), hits give low values 0.99 | locus YER155C, strain BEM2, hits give low values 1 | locus YER167W, strain BCK2, hits give low values 1.01 | locus YFR010W, strain ubp6, hits give low values 0.982 | locus YGL078C, strain dbp3, hits give low values 0.997 | locus YGL086W, strain mad1, hits give low values 0.997 | locus YGL167C, strain pmr1, hits give low values 1 | locus YGL173C, strain kem1, hits give low values 1.01 | locus YGL227W, strain vid30, hits give low values 1.01 | locus YGL240W, strain doc1, hits give low values 0.995 | locus YGL248W, strain PDE1, hits give low values 1.02 | locus YGL253W, strain hxk2, hits give low values 0.99 | locus YGR078C, strain PAC10, hits give low values 1.02 | locus YGR135W, strain pre9, hits give low values 0.979 | locus YGR252W, strain gcn5, hits give low values 1 | locus YHR013C, strain ard1, hits give low values 0.957 | locus YHR027C, strain rpn1, hits give low values 1.01 | locus YHR030C, strain SLT2, hits give low values 0.987 | locus YHR079C, strain IRE1 (second series), hits give low values 0.985 | locus YHR094C, strain hxt1, hits give low values 1.01 | locus YHR129C, strain ARP1, hits give low values 1 | locus YHR142W, strain chs7, hits give low values 1 | locus YHR200W, strain rpn10, hits give low values 0.961 | locus YIL066C, strain RNR3, hits give low values 1 | locus YIL073C, strain SPO22, hits give low values 0.943 | locus YIL125W, strain kgd1, hits give low values 1.01 | locus YIR030C, strain dcg1, hits give low values 0.997 | locus YJL092W, strain hpr5, hits give low values 0.998 | locus YJL095W, strain BCK1 (second series), hits give low values 1 | locus YJL095W, strain BCK1, hits give low values 1.07 | locus YJL115W, strain asf1, hits give low values 0.996 | locus YJL129C, strain trk1, hits give low values 1.06 | locus YJL134W, strain LCB3, hits give low values 0.994 | locus YJL154C, strain vps35, hits give low values 1.01 | locus YJL164C, strain tpk1, hits give low values 0.992 | locus YJL166W, strain qcr8, hits give low values 1 | locus YJL168C, strain set2, hits give low values 0.992 | locus YJL187C, strain SWE1 (second series), hits give low values 1.03
active: locus YDR137W, strain rgp1, hits give low values 0.508
